# Compound activity: PubChem BioAssay, National Center for Advancing Translational Sciences (NCATS)
# HepG2 tox-1 = counter-screen for TGF-b inhibitors: cytotoxicity in HepG2 cells. AID 588856. Potency, µM (series often up to 46.1 µM), without a hit: at the highest dose activity change, negative = cytotoxicity, most hits filed as cytotoxic. HepG2 CAGA-GFP viability, ATP luminescence, 18 h. 410,000 compounds, 0.76% hits; note: potency is the fitted concentration of half-maximal effect
#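 CellTiter-Glo luminescence gave cytotoxicity after 18 hours at 37 degrees C. The cells were HepG2 CAGA-GFP in 1% FBS DMEM, stimulated with 500 pg/mL TGF-beta after compound addition. %Activity was normalised to no-cell wells (complete cell-killing) and DMSO (no toxicity), and curves were fitted and classified.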
# ATXN2 expr inh = inhibitors of ATXN2 expression | HEK-293 ATXN2-luciferase reporter, luminescence, 24 h | Potency, µM (highest dose often 57 µM), for the others: at the top dose activity change, negative = inhibition, most hits filed as inhibitors | 360,000 compounds, 0.72% hits; note: potency is the fitted concentration of half-maximal effect; % is set by controls: 0 for no effect and ±100 for the full control effect; nearly all actives have a fitted effect of over 55% in size
#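 qHTS (up to 57 uM final) was run with 24 h compound exposure of reporter cells at 37 °C. Each well was multiplexed: SteadyGlo luminescence measured ATXN2-luciferase expression after a fluorogenic Gly-Phe-AFC viability readout (25 uM final).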
# Six1-Eya2 blk = Six1/Eya2 interaction inhibition | AlphaScreen GST-Six1/His-Eya2 binding, biochemical; stronger effect = lower value | Q15475+O00167 | activity change, % (concentration not given with the values) | 360,000 compounds, 0.56% hits; in the data active = activity change below about -65%; inconclusive = mostly about -30% to -63%; note: % is set by controls: 0 for no effect and ±100 for the full control effect
# Target sequence (O00167 whole entry, looked up): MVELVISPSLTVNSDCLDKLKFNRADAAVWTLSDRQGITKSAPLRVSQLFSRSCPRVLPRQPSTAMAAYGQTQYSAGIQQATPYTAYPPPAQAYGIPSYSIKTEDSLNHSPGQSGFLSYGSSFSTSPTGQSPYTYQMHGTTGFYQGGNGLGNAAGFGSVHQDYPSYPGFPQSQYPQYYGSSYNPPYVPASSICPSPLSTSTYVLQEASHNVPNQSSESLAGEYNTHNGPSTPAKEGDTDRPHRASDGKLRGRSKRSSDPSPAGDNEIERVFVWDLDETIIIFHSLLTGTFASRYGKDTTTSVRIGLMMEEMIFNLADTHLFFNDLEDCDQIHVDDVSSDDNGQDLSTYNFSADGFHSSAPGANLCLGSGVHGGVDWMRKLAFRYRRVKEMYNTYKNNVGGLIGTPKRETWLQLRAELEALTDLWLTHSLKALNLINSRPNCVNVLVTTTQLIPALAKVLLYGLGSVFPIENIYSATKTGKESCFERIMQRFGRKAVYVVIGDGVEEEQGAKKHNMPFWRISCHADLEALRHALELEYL
# Target sequence (Q15475 whole entry, looked up): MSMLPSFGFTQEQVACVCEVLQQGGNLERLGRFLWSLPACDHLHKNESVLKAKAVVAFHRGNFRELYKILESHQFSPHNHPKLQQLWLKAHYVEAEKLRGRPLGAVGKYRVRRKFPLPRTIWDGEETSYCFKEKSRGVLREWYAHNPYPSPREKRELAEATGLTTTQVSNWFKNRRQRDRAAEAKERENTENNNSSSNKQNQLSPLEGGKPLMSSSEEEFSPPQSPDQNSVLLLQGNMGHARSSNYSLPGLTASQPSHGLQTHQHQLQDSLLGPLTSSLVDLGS
#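 Six1/Eya2 binding was read as AlphaScreen signal after compounds were pinned into GST-Six1 plus His-tagged Eya2 (5X stock 250/500 nM) in pH 8.0 Tris/NaCl/TCEP buffer, beads added, then incubated 1 h, 37 C, dark.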
# TGFb inhibitor = inhibitors of TGF-b signaling. HepG2 CAGA-GFP TGF-b/SMAD3 reporter, GFP fluorescence, 18 h; TGF-beta stimulated, 500 pg/mL final. Potency, µM (titrated, usually from 46.1 µM), inactives show at the highest dose activity, negative = inhibition, most hits filed as inhibitors. 410,000 compounds, 1.2% hits. AID 588855; note: potency is the fitted concentration of half-maximal effect; % is set by controls: 0 for no effect and ±100 for the full control effect; nearly all actives have a fitted effect of over 65% in size
#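 TGF-beta reporter screen: HEPG2 CAGA-GFP, 1% FBS, 500 pg/mL TGF-beta final, 18 h; per-cell GFP summed per well; curves fitted and categorized by class.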
# ATXN viability = viability counter-screen for ATXN expression inhibitors; 400,000 compounds, 0.49% hits; Potency, µM (top dose mostly 56.7 µM), hits mostly cytotoxic; S2 cells (HEK-293 line with an ATXN2-luciferase reporter) viability, CellTiter-Fluor protease fluorescence, 24 h; note: potency is the fitted concentration of half-maximal effect; nearly all actives have a fitted effect of over 40% in size
# CtBP-E1A blk = inhibitors of CtBP/E1A interaction | AlphaScreen GST-E1A/His-CtBP binding, 1536-well; stronger effect = lower value | activity change, % (test concentration not listed) | 340,000 compounds, 0.49% hits | AID 651724; in the data active = activity change below about -65%; inconclusive = mostly about -30% to -63%; note: % is set by controls: 0 for no effect and ±100 for the full control effect
#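 Homogeneous bead-based format: GST-tagged E1A captured on glutathione donor beads, His-tagged CtBP on nickel acceptor beads; compounds precede bead addition by 2 h at 37 °C.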
# TGFb confirm = TGF-b pathway inhibition, cherry-pick retest. shares compounds with TGFb inhibitor. HepG2 CAGA-GFP TGF-b reporter, GFP fluorescence, 18 h; cells stimulated with TGF-beta, 500 pg/mL. Potency, µM (series often up to 46.1 µM), without a hit: at the highest dose activity, negative = inhibition, actives largely listed as inhibitors. 1,600 compounds, 63% hits. AID 720534; note: potency is the fitted concentration of half-maximal effect; % is set by controls: 0 for no effect and ±100 for the full control effect; nearly all actives have a fitted effect of over 65% in size
# HepG2 tox-2 = toxic to HepG2 cells in TGF-b counterscreen; shares compounds with TGFb inhibitor; HepG2 CAGA-GFP viability, ATP luminescence, 18 h; cells stimulated with TGF-beta, 500 pg/mL; Potency, µM (doses to about 46.1 µM), inactives show top-dose activity, negative = cytotoxicity, actives largely listed as inhibitors; 1,600 compounds, 27% hits; note: potency is the fitted concentration of half-maximal effect; % is set by controls: 0 for no effect and ±100 for the full control effect; nearly all actives have a fitted effect of over 70% in size
# CCL64 TGFb inh = orthogonal confirmation of TGF-b inhibitors in CCL64 cells; Potency, µM (top dose mostly 46.1 µM), without a hit: at the highest dose activity, negative = inhibition, most hits filed as inhibitors; CCL64 CAGA-GFP reporter, TGF-b stimulated, GFP fluorescence, 18 h; 1,600 compounds, 41% hits; AID 720536; shares compounds with TGFb inhibitor; note: potency is the fitted concentration of half-maximal effect; nearly all actives have a fitted effect of over 65% in size
# COP TGFb inh = blocks TGF-b signaling in HepG2 COP reporter | AID 720537 | shares compounds with TGFb inhibitor | 1,600 compounds, 3% hits | Potency, µM (titrated, usually from 46.1 µM), for inactives: at the highest dose activity, negative = inhibition, usual class: inhibitors | HepG2 COP-GFP TGF-b reporter, GFP fluorescence, 18 h; cells stimulated by added recombinant TGF-beta; note: potency is the fitted concentration of half-maximal effect; nearly all actives have a fitted effect of over 70% in size
# SK-N-SH 3D tox = SK-N-SH 3D spheroid viability loss; shares compounds with ATXN2 expr inh; 65 compounds, 70% hits; Potency, µM (top dose mostly 30.7 µM), usual class: inhibitors; SK-N-SH 3D spheroid viability, PI/Hoechst imaging, 72 h
# SJ-GBM2 3D tox = SJ-GBM2 spheroid viability loss, orthogonal 3D screen; shares compounds with ATXN2 expr inh; SJ-GBM2 3D spheroid viability, PI/Hoechst imaging, 72 h; Potency, µM (highest dose often 30.7 µM), most hits filed as inhibitors; 65 compounds, 80% hits; AID 1347136
# Daoy 3D tox = reduced viability of Daoy 3D spheroids, orthogonal test; shares compounds with ATXN2 expr inh; Daoy 3D spheroid viability, PI/Hoechst imaging, 72 h; Potency, µM (top dose mostly 30.7 µM), actives largely listed as inhibitors; 65 compounds, 50% hits
# TC32 3D caspase = activates caspase in TC32 3D spheroids; shares compounds with ATXN2 expr inh; TC32 3D spheroids, caspase-3/7 fluorescence imaging, 24 h; Potency, µM (highest dose often 30.7 µM), most hits filed as inhibitors; 65 compounds, 30% hits; AID 1347138
# TC32 3D tox = reduced viability of TC32 3D spheroids, orthogonal test; shares compounds with ATXN2 expr inh; TC32 3D spheroid viability, PI/Hoechst imaging, 72 h; Potency, µM (top dose mostly 30.7 µM), hits mostly inhibitors; 65 compounds, 60% hits
# MG63 spheroid = reduced viability of MG-63 (6-TG R) 3D spheroids, orthogonal test. AID 1347140. shares compounds with ATXN2 expr inh. MG-63 (6-TG R) 3D spheroid viability, PI/Hoechst imaging, 72 h. 65 compounds, 50% hits. Potency, µM (doses to about 30.7 µM), actives largely listed as inhibitors
# RD spheroid = reduced viability of RD 3D spheroids, orthogonal test; shares compounds with ATXN2 expr inh; AID 1347141; RD rhabdomyosarcoma 3D spheroid viability, PI/Hoechst imaging, 72 h; Potency, µM (highest dose often 30.7 µM), most hits filed as inhibitors; 65 compounds, 50% hits
# * marks the source's active call; other numbers are inactive results; i = inactive; ? = inconclusive; / = no result shown. Most compounds without a hit are left out; they make up all but 2.8% or so of the library. Unless noted, calls come from the whole dose curve; as a rule, active = well fitted curve in the direction sought with a large enough effect; inconclusive = small, poorly fitted or top-dose-only effect, or another doubt; inactive = no such curve, though single readings can be large; an effect the other way counts as inactive or inconclusive.
SMILES,HepG2 tox-1,ATXN2 expr inh,Six1-Eya2 blk,TGFb inhibitor,ATXN viability,CtBP-E1A blk,SK-N-SH 3D tox,SJ-GBM2 3D tox,Daoy 3D tox,TC32 3D caspase,TC32 3D tox,MG63 spheroid,RD spheroid,others
Cc1nn(-c2ccccc2)c2c1N(CC(=O)N1CCN(c3cccc(Cl)c3)CC1)C(=O)CS2,3%,5%,/,-15%,i,/,/,/,/,/,/,/,/,
CC[C@@H]1C=C(C)C[C@H](C)C[C@H](OC)[C@H]2O[C@@](O)(C(=O)C(=O)N3CCCC[C@@H]3C(=O)O[C@H](C(C)=C[C@@H]3CC[C@H](Cl)[C@H](OC)C3)[C@H](C)[C@@H](O)CC1=O)[C@H](C)C[C@H]2OC,/,?,/,/,/,/,16µM*,2.3µM*,1.4µM*,i,20µM*,3.6µM*,?,
C[C@]1(c2nc3c(C(N)=O)cccc3[nH]2)CCCN1,/,12%,/,/,/,/,4.6µM*,4.1µM*,?,i,?,?,i,
COc1cccc2c1C(=O)c1c(O)c3c(c(O)c1C2=O)C[C@@](O)(C(=O)CO)C[C@@H]3O[C@H]1C[C@H](N)[C@H](O)[C@H](C)O1,5%,0.32µM*,-17,3.5µM*,4µM*,-22,0.18µM*,0.29µM*,2.9µM*,1µM*,0.32µM*,4.1µM*,2.6µM*,TGFb confirm=0.16µM*;HepG2 tox-2=0.52µM*;CCL64 TGFb inh=1.3µM*;COP TGFb inh=-1%
CC(=O)N1CCCC(N2CCN(c3cccc(C(F)(F)F)c3)CC2)C1 (stereo not drawn),-40%,28%,2,-3%,i,-3,/,/,/,/,/,/,/,
